PubChem BioAssay AID1159580 (chemical genetic matrix, 2015)
Among all 5,500 compounds or so, about 2,000 (36%) were called active. Inconclusive results (about 18%) are left out. Rule as the data show it: active = normalized growth mostly below about 0.91 (no sharp cut-off); inconclusive = no clear call, values can overlap the other calls; inactive = mostly above about 0.92. The list shows a part of the results.

Assay: chemical genetic growth profiling, strain panel (AID 1159580);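 also: tested at 20 µM; growth read once vehicle control cultures reached saturation at 30 °C; 1 = growth at the plate median or of vehicle wells; lower values mean less growth of the strain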
Settings: growth OD

Measured: normalized growth

COC1C(O)C(O)C(O)[C@@H](O)C1O (some centres undefined)
inactive: S. cerevisiae deletion strains, locus YJR066W, strain TOR1, active compounds read low 0.926 | S. cerevisiae deletion strains, locus YJR075W, strain HOC1, active compounds read low 1.01 | S. cerevisiae deletion strains, locus YKL009W, strain mrt4, active compounds read low 1.1 | S. cerevisiae deletion strains, locus YKL068W, active compounds read low 1.01 | S. cerevisiae deletion strains, locus YKL085W, strain MDH1 (second series), active compounds read low 1.02 | S. cerevisiae deletion strains, locus YKL085W, strain MDH1, active compounds read low 1.02 | S. cerevisiae deletion strains, locus YKL160W, strain elf1, active compounds read low 0.968 | S. cerevisiae deletion strains, locus YKL190W, strain CNB1, active compounds read low 1.01 | S. cerevisiae deletion strains, locus YKR001C, strain vps1, active compounds read low 1.05 | S. cerevisiae deletion strains, locus YKR026C, strain gcn3, active compounds read low 0.978 | S. cerevisiae deletion strains, locus YKR091W, strain srl3, active compounds read low 0.972 | S. cerevisiae deletion strains, locus YLL001W, strain dnm1, active compounds read low 0.944 | S. cerevisiae deletion strains, locus YLL026W, active compounds read low 0.992 | S. cerevisiae deletion strains, locus YLL041C, strain sdh2, active compounds read low 0.978 | S. cerevisiae deletion strains, locus YLR027C, strain aat2, active compounds read low 0.969 | S. cerevisiae deletion strains, locus YLR039C, strain RIC1, active compounds read low 1.07 | S. cerevisiae deletion strains, locus YLR058C, strain SHM2, active compounds read low 1.01 | S. cerevisiae deletion strains, locus YLR102C, strain apc9, active compounds read low 1.02 | S. cerevisiae deletion strains, locus YLR113W, strain HOG1, active compounds read low 0.97 | S. cerevisiae deletion strains, locus YLR221C, strain rsa3, active compounds read low 0.965 | S. cerevisiae deletion strains, locus YLR258W, strain gsy2, active compounds read low 0.979 | S. cerevisiae deletion strains, locus YLR262C, strain YPT6 (second series), active compounds read low 0.971 | S. cerevisiae deletion strains, locus YLR262C, strain YPT6, active compounds read low 1.03 | S. cerevisiae deletion strains, locus YLR268W, strain sec22, active compounds read low 1.05 | S. cerevisiae deletion strains, locus YLR320W, strain mms22, active compounds read low 0.963 | S. cerevisiae deletion strains, locus YLR330W, strain CHS5, active compounds read low 1.01 | S. cerevisiae deletion strains, locus YLR342W, strain FKS1 (second series), active compounds read low 1.08 | S. cerevisiae deletion strains, locus YLR342W, strain FKS1, active compounds read low 0.973 | S. cerevisiae deletion strains, locus YLR357W, strain rsc2, active compounds read low 0.959 | S. cerevisiae deletion strains, locus YLR370C, strain arc18, active compounds read low 0.971 | S. cerevisiae deletion strains, locus YLR371W, strain rom2, active compounds read low 1.02 | S. cerevisiae deletion strains, locus YLR384C, strain iki3, active compounds read low 0.96 | S. cerevisiae deletion strains, locus YLR418C, strain cdc73, active compounds read low 1.06 | S. cerevisiae deletion strains, locus YML016C, strain PPZ1, active compounds read low 1.01 | S. cerevisiae deletion strains, locus YML032C, strain rad52, active compounds read low 1.04 | S. cerevisiae deletion strains, locus YML120C, strain ndi1, active compounds read low 0.97 | S. cerevisiae deletion strains, locus YML124C, strain tub3, active compounds read low 1.02 | S. cerevisiae deletion strains, locus YMR058W, strain fet3, active compounds read low 0.973 | S. cerevisiae deletion strains, locus YMR078C, strain ctf18, active compounds read low 1.01 | S. cerevisiae deletion strains, locus YMR125W, strain sto1, active compounds read low 0.958 | S. cerevisiae deletion strains, locus YMR129W, active compounds read low 0.976 | S. cerevisiae deletion strains, locus YMR205C, strain PFK2, active compounds read low 0.966 | S. cerevisiae deletion strains, locus YMR223W, strain ubp8, active compounds read low 1 | S. cerevisiae deletion strains, locus YMR231W, strain pep5, active compounds read low 0.971 | S. cerevisiae deletion strains, locus YMR263W, strain SAP30, active compounds read low 0.997 | S. cerevisiae deletion strains, locus YMR307W, strain GAS1, active compounds read low 1.05 | S. cerevisiae deletion strains, locus YNL067W, strain RPL9B, active compounds read low 0.998 | S. cerevisiae deletion strains, locus YNL071W, strain lat1, active compounds read low 0.973 | S. cerevisiae deletion strains, locus YNL128W, strain TEP1, active compounds read low 1.03 | S. cerevisiae deletion strains, locus YNL183C, strain NPR1, active compounds read low 0.962 | S. cerevisiae deletion strains, locus YNL209W, strain ssb2, active compounds read low 0.987 | S. cerevisiae deletion strains, locus YNL233W, strain BNI4, active compounds read low 1.01 | S. cerevisiae deletion strains, locus YNL248C, strain rpa49, active compounds read low 0.976 | S. cerevisiae deletion strains, locus YNL250W, strain rad50, active compounds read low 1.02 | S. cerevisiae deletion strains, locus YNL271C, strain bni1, active compounds read low 1.01 | S. cerevisiae deletion strains, locus YNL298W, strain CLA4, active compounds read low 1.03 | S. cerevisiae deletion strains, locus YNL307C, strain MCK1, active compounds read low 1.02 | S. cerevisiae deletion strains, locus YNL322C, strain KRE1 (second series), active compounds read low 0.97 | S. cerevisiae deletion strains, locus YNR049C, strain mso1, active compounds read low 0.979 | S. cerevisiae deletion strains, locus YNR052C, strain pop2, active compounds read low 1.01 | S. cerevisiae deletion strains, locus YOL012C, strain htz1 1.17 | S. cerevisiae deletion strains, locus YOL147C, strain pex11, active compounds read low 1.01 | S. cerevisiae deletion strains, locus YOR001W, strain rrp6, active compounds read low 0.995 | S. cerevisiae deletion strains, locus YOR061W, strain CKA2, active compounds read low 1.02 | S. cerevisiae deletion strains, locus YOR069W, strain VPS5, active compounds read low 1.01 | S. cerevisiae deletion strains, locus YOR070C, strain gyp1, active compounds read low 1 | S. cerevisiae deletion strains, locus YOR080W, strain dia2, active compounds read low 0.979 | S. cerevisiae deletion strains, locus YOR083W, strain WHI5, active compounds read low 0.964 | S. cerevisiae deletion strains, locus YOR106W, strain vam3, active compounds read low 0.96 | S. cerevisiae deletion strains, locus YOR136W, strain idh2, active compounds read low 1.03 | S. cerevisiae deletion strains, locus YOR144C, strain elg1, active compounds read low 1.01 | S. cerevisiae deletion strains, locus YOR184W, strain ser1, active compounds read low 1.03 | S. cerevisiae deletion strains, locus YOR231W, strain MKK1, active compounds read low 0.977 | S. cerevisiae deletion strains, locus YOR265W, strain rbl2, active compounds read low 0.989 | S. cerevisiae deletion strains, locus YOR270C, strain vph1, active compounds read low 0.985 | S. cerevisiae deletion strains, locus YOR290C, strain snf2, active compounds read low 0.913 | S. cerevisiae deletion strains, locus YOR316C, strain cot1, active compounds read low 1.02 | S. cerevisiae deletion strains, locus YPL051W, strain arl3, active compounds read low 0.97 | S. cerevisiae deletion strains, locus YPL055C, strain LGE1, active compounds read low 1.02 | S. cerevisiae deletion strains, locus YPL078C, strain atp4, active compounds read low 0.965 | S. cerevisiae deletion strains, locus YPL106C, strain sse1, active compounds read low 0.949 | S. cerevisiae deletion strains, locus YPL240C, strain hsp82, active compounds read low 0.986 | S. cerevisiae deletion strains, locus YPL256C, strain CLN2, active compounds read low 0.93 | S. cerevisiae deletion strains, locus YPR119W, strain clb2, active compounds read low 1.02 | S. cerevisiae deletion strains, locus YPR141C, strain kar3, active compounds read low 1.03 | S. cerevisiae deletion strains, locus YPR163C, strain tif3, active compounds read low 1.02 | S. cerevisiae deletion strains, locus YPR167C, strain met16, active compounds read low 1.05 | S. cerevisiae deletion strains, strain wtn01, active compounds read low 1.06 | S. cerevisiae strains, strain wild type, active compounds read low 1.01
